# The list is not random: actives were taken first. Their share in the collection is about 8.9%.
# NPSR antag = blocks cAMP signaling of the human neuropeptide S receptor; AID 1461; Potency, µM (titrated, usually from 38.3 µM), inactives show at the top dose activity change, negative = inhibition, hits mostly inhibitors; 220,000 tested, 1% active; Q6W5P4; CHO-NPSR cells, cAMP TR-FRET, antagonist mode; note: potency is the fitted concentration of half-maximal effect; nearly all actives have a fitted effect of over 50% in size
# Target sequence (Q6W5P4 whole entry, looked up): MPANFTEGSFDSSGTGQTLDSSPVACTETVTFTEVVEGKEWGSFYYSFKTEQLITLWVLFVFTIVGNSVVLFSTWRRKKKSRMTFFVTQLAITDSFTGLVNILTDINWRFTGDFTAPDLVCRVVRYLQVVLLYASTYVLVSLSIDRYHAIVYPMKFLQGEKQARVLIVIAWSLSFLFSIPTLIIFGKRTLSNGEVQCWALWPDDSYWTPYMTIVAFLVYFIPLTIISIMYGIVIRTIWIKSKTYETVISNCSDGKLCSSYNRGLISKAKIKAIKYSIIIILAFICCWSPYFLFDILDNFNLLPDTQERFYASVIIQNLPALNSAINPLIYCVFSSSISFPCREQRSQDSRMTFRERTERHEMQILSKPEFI
# 12-hLO inh = blocks human 12-lipoxygenase activity; P18054; purified 12-hLO, xylenol orange hydroperoxide absorbance; Potency, µM (highest dose often 57.1 µM), without a hit: at the highest dose activity change, negative = inhibition, usual class: inhibitors; 150,000 tested, 0.12% active; AID 1452; note: potency is the fitted concentration of half-maximal effect; nearly all actives have a fitted effect of over 55% in size
#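 Purified human 12hLO (150 nM final) was preincubated with compounds for 15 min at room temperature in 25 mM Hepes pH 7.0, 0.01% Triton X-100, then reacted with 40 uM arachidonic acid for 30 min. Hydroperoxide was detected with ferrous iron/xylenol orange.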
# IMPase inh = IMPase inhibition in cells | 120,000 tested, under 10 active | CHO-M1 cells, IP1 accumulation, HTRF TR-FRET ratio | inhibition (IP1 accumulation), % at 46.1 µM; active = well fitted curve in the direction sought with a large enough effect in the signal ratio, not every such curve was filed as active; inconclusive = small, poorly fitted or top-dose-only effect, or a change in a side signal; inactive = no such curve, though single readings can be large or run the other way; the % refers to the signal ratio;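 note: cells stimulated with carbachol in lithium chloride buffer; plate controls were DMSO basal wells for no effect and reference inhibitor wells for full effect; higher means more IMPase inhibition seen as more IP1 and lower FRET ratio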
#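 In this qHTS, compounds (final up to 46 uM) act on CHO-M1 cells that are then activated through the M1 receptor with carbachol, in pH 7.4 buffer containing 50 mM LiCl, for 30 min. IP1 accumulation is quantified by the IP-One immunoassay.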
# IMPase Li cell = membrane-permeable IMPase blocker, potentiated with lithium. CHO-M1 cells, IP1 TR-FRET (IP-One), carbachol + lithium. Potency, µM (titrated, usually from 59.4 µM), inactives show at the highest dose activity, negative = IMPase inhibition, hits mostly inhibitors. 210,000 tested, 0.35% active. AID 1457;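 note: IP1 builds up when IMPase is blocked and the TR-FRET signal falls; potency is the fitted concentration of half-maximal effect; plate controls were basal vehicle for no effect and high inhibitor control for full effect; nearly all actives have a fitted effect of over 50% in size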
#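 CHO cells stably expressing M1 receptor (2000/well, cultured 16–30 h) treated 30 min at 37C with compound plus low lithium. Cytosolic IP1 by TR-FRET (665/620 ratio and 620 channel) after 10 min lysis; AC50 by Hill fit.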
# ALDH1A1 inh = inhibitors of human aldehyde dehydrogenase 1A1; AID 1030; Potency, µM (top dose mostly 75.3 µM), for the others: top-dose activity, negative = inhibition, actives largely listed as inhibitors; Purified ALDH1A1, NADH fluorescence, propionaldehyde substrate; 220,000 tested, 7.3% active; active = well fitted inhibition curve with a large enough effect, not every such curve was filed as active; inconclusive = small, poorly fitted or top-dose-only effect, or another doubt; inactive = no such curve, though single readings can be large or run the other way;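 note: potency is the fitted concentration of half-maximal effect; plate controls were no enzyme wells and a reference inhibitor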
# HPGD inh = HPGD (human) dehydrogenase inhibition | P15428 | purified HPGD, NADH fluorescence kinetic, PGE2 substrate | Potency, µM, without a hit: at the highest dose activity change, negative = inhibition, usual class: inhibitors | 150,000 tested, 4.3% active | AID 894; active = well fitted inhibition curve with a large enough effect, not every such curve was filed as active; inconclusive = small, poorly fitted or top-dose-only effect, or another doubt; inactive = no such curve, though single readings can be large or run the other way; note: potency is the fitted concentration of half-maximal effect
# Target sequence (P15428 whole entry, looked up): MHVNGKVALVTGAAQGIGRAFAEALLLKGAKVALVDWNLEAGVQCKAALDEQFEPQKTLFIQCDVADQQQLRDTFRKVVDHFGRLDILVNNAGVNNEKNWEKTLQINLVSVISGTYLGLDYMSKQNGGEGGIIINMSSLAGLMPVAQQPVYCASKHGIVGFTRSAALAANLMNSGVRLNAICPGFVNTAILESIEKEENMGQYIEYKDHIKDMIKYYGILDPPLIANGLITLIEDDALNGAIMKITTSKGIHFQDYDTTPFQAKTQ
#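 NADH formation kinetics: reaction with 30 uM PGE2 and 1 mM NAD+ (final), 20 nM enzyme, Tris-HCl pH 8 with Tween 20, after 15 min compound preincubation at room temperature. Fluorescence change, last versus first of five reads.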
# An asterisk follows results filed as active; ? = inconclusive; nt = no result shown; [ ] = remark or other dose. Unless noted, calls come from the whole dose curve; as a rule, active = well fitted curve in the direction sought with a large enough effect; inconclusive = small, poorly fitted or top-dose-only effect, or another doubt; inactive = no such curve, though single readings can be large; an effect the other way counts as inactive or inconclusive. Unless noted, % is set by controls: 0 for no effect and ±100 for the full control effect.
SMILES,NPSR antag,12-hLO inh,IMPase inh,IMPase Li cell,ALDH1A1 inh,HPGD inh
O=C(c1ccco1)N1CCCN(C(=O)c2ccco2)CC1,1%[46.1 µM],-3%,-9,19%[38.3 µM],1%,-5%
O=C(CSCc1ccccc1)NCc1ccc2c(c1)OCO2,-14%[46.1 µM],-5%,2,-8%[38.3 µM],?,20µM*
COc1ccc(S(=O)(=O)N2CCCN(CC(=O)Nc3ccc4c(c3)OCO4)CC2)cc1,?,-4%,1,10%[38.3 µM],?,-4%
COc1ccc(C(=S)NCS(=O)(=O)c2ccc(C)cc2)cc1,-9%,-24%,nt,1%,22µM*,25µM*
Cc1cc(-c2nc3c4c5c(sc4[nH]c(=O)n3n2)CCC5)c(C)o1,-16%[46.1 µM],-6%,6,1%,-8%,20µM*
Cc1ccc(C(=O)Oc2ccc3c(c2)ncn3C)cc1,2%[46.1 µM],7%,-7,11%[38.3 µM],-13%,7.9µM*
Clc1ccc(-n2ncc3c(NCCN4CCOCC4)ncnc32)cc1,-7%[46.1 µM],4%,6,28%[38.3 µM],?,?
CC(C)(C)OC(=O)NCCc1nnc(SCc2ccc(Cl)cc2Cl)o1,-28%[46.1 µM],-4%,6,10%[38.3 µM],?,?
S=C(c1ccc(N2CCCC2)cc1)N1CCCCC1,-11%[46.1 µM],-7%,10,30%[38.3 µM],20µM*,14µM*
CCCc1[nH]nc2c1C(c1ccsc1)C(C#N)=C(N)O2 (configuration not stated),12%,nt,nt,1%,-12%,nt
Nc1nc(Cl)cc(N2CCC(c3cc(-c4ccc(Cl)cc4)n[nH]3)CC2)n1,10µM*,?,13,7%[38.3 µM],1%,-6%
Cc1ccccc1C1=N/C(=C/c2cccs2)C(=O)O1,-12%,nt,nt,0%,3%,nt
COc1cc(NC(=S)NCCc2ccc(S(N)(=O)=O)cc2)c(OC)cc1Cl,-18%,nt,nt,8%,11µM*,nt
O=C(CCl)Nc1cn(-c2ccccc2)nc1-c1ccccc1,-19%,nt,nt,-5%,14µM*,nt
CC(C)(C)c1ccc(-c2noc(CCC(=O)NCC3CCCO3)n2)cc1 (configuration not stated),-14%[46.1 µM],2%,0,7%[38.3 µM],-7%,13µM*
O=C(N/N=C/c1ccncc1)c1cccc(NC(=O)c2ccccc2Cl)c1,-5%,-2%,nt,11%,13µM*,-16%
C=CCn1sc(N)c(C(=O)OCC)c1=S,-19%[46.1 µM],-6%,-4,-2%[38.3 µM],5%,-6%
Cc1c(C(=O)Nc2ccc3c(c2)CCC3)cccc1[N+](=O)[O-],-26%,-6%,nt,15%,9.5µM*,-26%
CNC(=O)OC(C)CNS(=O)(=O)c1ccc(C)cc1 (configuration not stated),-1%[46.1 µM],5%,-1,12%[38.3 µM],0%,-8%
CCc1nc(SCC(=O)O)c(C#N)cc1C,1%[46.1 µM],10%,-5,11%[38.3 µM],8%,-17%
Cc1cccc(N2C(=O)C3C4CC(=O)C(c5ccccc54)C3C2=O)c1C (configuration not stated),10%,nt,nt,0%,-4%,nt
COc1ccc(C(=O)n2cc(C(=O)c3cc(C)ccc3O)cn2)cc1OC,-5%,-11%,nt,5%,0.16µM*,?
CCn1cc(C(=O)NCCOC)c(=O)c2ccc(C)nc21,4%[46.1 µM],9%,-11,6%[38.3 µM],11µM*,-27%
CC(=O)SCC[N+](C)(C)C,5%[46.1 µM],-4%,4,4%,13%,-10%
COc1ccccc1/C=C/C1(C(=O)NC2CCCC2)CC(=O)N1c1ccc(F)cc1 (configuration not stated),?,3%,0,11%,32µM*,-12%
SMILES,NPSR antag,12-hLO inh,IMPase inh,IMPase Li cell,ALDH1A1 inh,HPGD inh
Cn1c(=O)c(-c2ccc(F)cc2)nc2cnc(Oc3ccccc3)nc21,nt,-4%,nt,7.9µM*,?,?
CC1=NN(C(N)=S)C(=O)C1N=Nc1c(C)cc(C)cc1C (configuration not stated),-13%[46.1 µM],2%,3,2%[38.3 µM],-14%,-21%
O=C(COc1ccccc1Cl)NCCc1ccc2c(c1)OCCO2,-8%[46.1 µM],0%,?,18%,?,-20%
CCCCC(=O)/C=C/n1c(=S)oc2ccccc21,-35%,2%,nt,0%,11µM*,?
COc1ccc(CNC(=O)[C@H](C)[C@H]2C[C@]2(C)[C@H](NC(=O)OCc2ccccc2)c2ccccc2)cc1OC,nt,-4%,nt,8%,3.5µM*,-10%
CNCCCc1[nH]nc(N)c1C#N,-6%[46.1 µM],-6%,0,-5%[38.3 µM],11%,-4%
COc1ccc(/C=N/n2cnn(Cc3ccccc3Cl)c2=S)cc1OC,-19%,nt,nt,12%,?,nt
COc1cc(O)c(C(=O)/C=C/c2ccccc2)c(O)c1,nt,nt,nt,nt,8%[13.5 µM],nt
Cc1ccc(C2C(C#N)=C(N)OC3=C2C(=O)CC(C)(C)C3)s1 (configuration not stated),-1%,nt,nt,nt,nt,nt
Cc1cccc(-n2c(C)cc(C(=O)NC3CCCCC3)c2C)c1,-48%,-15%,-4,8%,1%,0.71µM*
CC(/C=C/c1ccc(C)o1)=C\C(=O)O,-13%[46.1 µM],1%,-1,-1%[38.3 µM],20µM*,-22%
Cc1noc(C)c1C(c1ccccc1)S(=O)(=O)c1ccccc1 (configuration not stated),6%,-2%,nt,23%,0%,-11%
CCN(CC)S(=O)(=O)c1ccc2oc(C(=O)NCC3COc4ccccc4O3)c(C)c2c1 (configuration not stated),-29%[46.1 µM],-9%,12,25%[38.3 µM],14µM*,-24%
C=C(C)Cn1cnc2c(oc3nc4c(cc32)CCCC4)c1=O,18%,nt,nt,nt,1µM*,nt

# Screening results (PubChem BioAssay)
